# Reference: the supplement of paper PMC6805474
# System: Schistosoma mansoni schistosomula (LE)
# Test: XTT viability relative to DMSO control; higher = more viable (less active)
# Details: 72 h; 10 µM
# Experimental: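 XTT/PMS was then added for a further 24 h (72 h total) and A450 was read. % viability = (sample - heat-killed control)/(DMSO control - heat-killed control) x 100, from duplicate wells in two independent experiments.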
row,Compound,XTT viability
1,O=C(C1CCN(c2nnnn2-c2ccccc2)CC1)N1CCc2ccccc2C1,117%
2,O=C(NCCc1c[nH]c2ccccc12)c1cc2ccccc2oc1=O,91.2%
3,Cc1ccc(S(=O)(=O)n2cc(-c3ccnc(N)c3)c3cc(Br)cnc32)cc1,4.55%
4,Nc1ncnc2[nH]nc(Cc3cccc4ccccc34)c12,94.1%
5,CC(C)(C)OC(=O)N1CCN(c2cc(-c3ccc(Oc4ccccc4)cc3)n[nH]2)CC1,66.1%
6,O=C(Nc1nc(-c2ccccn2)cs1)C1CC1c1ccccc1F (stereo not given),71.7%
7,O=C(Nc1cnc2ccccc2c1)c1cccc(-n2cnnn2)c1,85.7%
8,O=C(NCCc1ccccc1)c1cc(-c2cccnc2)cnc1NCC1CC1,85.9%
9,COc1cccc(-n2nnnc2S(C)(=O)=O)c1,-0.214%
10,FC(F)(F)c1nnc2ccc(Cl)nn12,84%
11,C[C@@H]1[C@H](O)[C@@H](C)/C=C/C=C/C=C/C=C/C=C/C=C/C=C/[C@H](O[C@@H]2O[C@H](C)[C@@H](O)[C@H](N)[C@@H]2O)C[C@@H]2O[C@](O)(C[C@@H](O)C[C@@H](O)[C@H](O)CC[C@@H](O)C[C@@H](O)CC(=O)O[C@H]1C)C[C@H](O)[C@H]2C(=O)O,95%
12,O=C(Nc1nc(-c2ccccn2)cs1)c1cncn1-c1ccccc1,68.7%
13,O=C(NCc1cc(Cl)cc(Cl)c1)c1c(C(F)(F)F)nc2ccccn12,93.7%
14,COc1cccc(-n2nnnc2S(=O)(=O)Cc2ccccc2)c1,-7.15%
15,CC(C)(C)n1nc(Cc2cccc3ccccc23)c2c(N)ncnc21,85.5%
16,NC(=O)c1cc(Br)ccc1OCCOc1ccccc1,110%
17,NCCCC(N)(C(=O)O)C(F)F (stereo not given),87.1%
18,O=C1COCc2ccc(Br)cc2N1Cc1ccc(C(F)(F)F)cc1,99.5%
19,CC1(C)Cc2c(c(N3CCOCC3)nc3snc(Br)c23)CO1,71.5%
20,Cc1ncc(-c2ccnc(Nc3ccc(S(C)(=O)=O)cc3)n2)n1C(C)C,66.9%

row,Compound,XTT viability
1,O=C(NCCN1CCCC1)c1cc(NCCCCN2CCC(F)(F)CC2)nc2ccc(Cl)cc12,86.9%
2,CC(C)NCC(=O)Nc1cccc(C(=O)Nc2cccc(C(F)(F)F)c2)c1,86.7%
3,CC(C)(C)c1cc(C(=O)Nc2cccnc2)cc(C(=O)Nc2cccnc2)c1,79.8%
4,O=C(NC1CCN(c2ccnc3ccccc23)C1)c1cccc(C(F)(F)F)c1 (stereo not given),103%
5,Cc1nnc(NCc2cccc(Cl)c2)c2ccccc12,102%
6,c1ccc(Oc2ccc(-c3cc(N4CCNCC4)[nH]n3)cc2)cc1,25.2%
7,CC(=O)NCC1CN(c2ccc(-c3ccc(CO)cc3)c(F)c2)C(=O)O1 (stereo not given),138%
8,CC(C(=O)Nc1ccc2oc(-c3ccncc3)nc2c1)c1ccccc1 (stereo not given),89.9%
9,CCN(CC)C(=O)N1CCN(C)CC1,95.5%
10,O=C(Nc1cccnc1)c1c(O)c2cccc3c2n(c1=O)CC3,118%
11,CCCn1c(NC(=O)c2ccc3ccccc3n2)nc2ccccc21,5.68%
12,CC(C)N=c1cc2n(-c3ccc(Cl)cc3)c3ccccc3nc-2cc1Nc1ccc(Cl)cc1,16.6%
13,CNC1C(OC2C(OC3C(O)C(O)C(NC(=N)N)C(O)C3NC(=N)N)OC(C)C2(O)C=O)OC(CO)C(O)C1O (stereo not given),93%
14,Cn1c(=O)c2c(S(C)(=O)=O)snc2n(C)c1=O,-0.448%
15,Cc1cc(C(=O)Nc2cnn(Cc3ccc(Cl)cc3Cl)c2)no1,91.7%
16,CC(C)n1nc(-c2cc3c(Cl)cccc3[nH]2)c2c(N)ncnc21,54.3%
17,Cc1ccc2nc(C)c(-c3ccn(Cc4ccccc4)n3)n2c1,95.7%
18,CCC(Sc1nc2ccccc2o1)C(=O)Nc1nccs1 (stereo not given),7.06%
19,CNc1snc(C)c1C(=O)NCCOc1ccc(OC)cc1,91.3%
20,CC1CS(=O)(=O)CCN1/N=C/c1ccc([N+](=O)[O-])o1 (stereo not given),224%
